Measured values from the supplement of paper PMC3334620.
Whole data set: some 33,000 sequences, median “E-score (-0.5 to 0.5)” near -0.013, cut for the highest 2% near 0.3. The sample holds the highest values, similar sequences and a random draw of the others, so the mix is not that of the screen.

Molecular target: T1, Msn1 (UniProt P22148)
T1 sequence: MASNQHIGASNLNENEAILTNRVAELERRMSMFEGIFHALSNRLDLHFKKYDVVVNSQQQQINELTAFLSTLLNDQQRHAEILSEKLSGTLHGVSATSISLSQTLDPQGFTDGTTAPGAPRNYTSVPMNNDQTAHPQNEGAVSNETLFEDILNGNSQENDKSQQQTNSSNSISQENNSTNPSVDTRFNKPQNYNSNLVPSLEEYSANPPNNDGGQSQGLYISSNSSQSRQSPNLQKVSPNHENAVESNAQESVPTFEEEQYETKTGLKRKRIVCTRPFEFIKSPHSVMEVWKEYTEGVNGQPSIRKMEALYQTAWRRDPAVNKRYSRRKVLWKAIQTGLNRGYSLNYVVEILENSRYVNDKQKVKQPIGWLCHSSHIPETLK
Test: PBM E-score (8-mer binding enrichment) (E-score (-0.5 to 0.5)); higher = stronger / more preferred TF binding
Settings: protein concentration: 200 nM; construct: GST-full length
Experimental: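 Universal 'all 10-mer' protein binding microarrays (Agilent AMADID 015681) probed with GST-tagged S. cerevisiae TFs (full-length or DBD) made by in vitro transcription/translation (PURExpress), about 100-200 nM. Bound TF was detected with fluorescent anti-GST. Each ungapped 8-mer (which stands for itself and its reverse complement) is scored by the PBM enrichment score (E-score), a modified Wilcoxon-Mann-Whitney statistic from -0.5 to +0.5, computed with the Universal PBM Analysis Suite. Scale: above 0.35 generally sequence-specific binding.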

Sequence | PBM E-score
CCATTTTA | 0.259
GTCCAAAC | 0.175
ATACATGA | 0.073
CGCCAACG | -0.126
AACAAGTA | -0.0396
CTGAGACC | -0.18
ACATGTGC | 0.0743
ATCTTCCA | -0.148
CAACTATG | 0.161
AAAATGGG | 0.182
GACATCAC | 0.118
CGCAGACC | -0.123
GACATGTA | 0.424
ATTTCCCG | 0.188
GAGAACTC | -0.162
AATAATAG | -0.0638
ATCCTAGC | -0.118
CATTGCGA | -0.0316
AATGTCCG | 0.481
ATCACTAC | -0.126
ACATTTTC | 0.337
ATGCAGGC | -0.112

Sequence | PBM E-score
AAAATTCA | 0.308
AAACAAAC | 0.192
CTGGAAGC | -0.225
CCCTGCCG | -0.254
ATGACACG | 0.214
ACATTAAT | 0.155
ACATATTC | 0.34
ACTAAAAG | 0.0984
CAGAGACA | 0.204
ATAAAGTG | 0.154
AGTACTTG | 0.147
ATAGTGGA | 0.0789
GAGTACTA | 0.198
TAGACTAA | -0.0893
ACATAAAT | 0.307
AATGGACT | 0.19
AATTTGAC | 0.194
AATTGTCG | 0.362
ACGTACAT | 0.307
ACGGACAA | 0.474
AAATTAAC | 0.0769
AGTTATTA | 0.0736

Sequence | PBM E-score
ATTGTCTA | 0.391
AGAGCCGC | -0.0659
AGGTCCAG | 0.0683
AAAGTCCC | 0.344
TGTCATAA | 0.397
AATCGATG | 0.144
ATCAGACA | 0.173
CTGGGGTC | -0.217
ACAGGTGG | -0.0714
GGTGACAA | 0.322
AGGGACAT | 0.488
CGTCTCAA | 0.00785
CACATAAC | 0.0195
AACATAAA | 0.0678
ACATTAAG | 0.32
AAATTGTT | 0.143
CTAAATTA | 0.144
ATTCGGCC | 0.0205
ACAAAGTC | 0.236
TCAAGACA | 0.247
AATTAATA | 0.352
GACTCATC | -0.0489

Sequence | PBM E-score
ATTTCCTG | 0.206
GACATTAC | 0.442
ATTTGACG | 0.15
AAATGTAC | 0.371
CACATATA | 0.0314
CGGACTTA | 0.215
GCTCTCAC | -0.29
AGGAAACT | 0.025
ATTATGTA | 0.149
CGTCGCAA | 0.0166
ACGTCCTG | 0.0274
ATATGACA | 0.304
TATATTAA | 0.232
GACAGGAA | 0.323
TGAGACCA | -0.0631
ACATGCGT | 0.0734
TACAGCAA | 0.00838
CCTCGTTC | -0.202
ACAACATG | 0.0414
GTCAGGAA | 0.0369
ATGTAAAG | -0.0428
